From PubChem BioAssay AID1159580 (chemical genetic matrix, 2015)
Where “and” joins values, the source holds several entries; their conditions need not be identical. Equal entries are not always repeated. Hit rate of the full screen: of about 5,500 compounds, about 2,000 (36%) were called active. Not shown: some 18% with an inconclusive outcome. Cut-off read from the data, not from the text of the source: active = normalized growth mostly below about 0.91 (no sharp cut-off); inconclusive = no clear call, values can overlap the other calls; inactive = mostly above about 0.92. The list shows a part of the results.

Assay: chemical genetic growth profiling, strain panel (AID 1159580);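 note: tested at 20 µM; growth read once vehicle control cultures reached saturation at 30 °C; 1 = growth at the plate median or of vehicle wells; lower values mean less growth of the strain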
Conditions: S. cerevisiae deletion strains, growth OD

Measured: normalized growth

COC(=O)[C@H]1[C@H]2C[C@H]3c4[nH]c5cc(OC)ccc5c4CCN3C[C@H]2C[C@@H](OC(=O)c2cc(OC)c(OC)c(OC)c2)[C@@H]1OC
inactive: locus YAL021C, strain ccr4, stronger effect = lower value 0.989 | locus YAL026C, strain drs2, stronger effect = lower value 1.02 | locus YAL030W, strain snc1, stronger effect = lower value 1.01 | locus YBL061C, strain skt5, stronger effect = lower value 1.02 | locus YBR009C, strain hhf1, stronger effect = lower value 0.996 | locus YBR021W, strain FUR4, stronger effect = lower value 0.998 | locus YBR023C, strain chs3, stronger effect = lower value 1.01 | locus YBR171W, strain sec66, stronger effect = lower value 1.02 | locus YBR229C, strain ROT2, stronger effect = lower value 1 | locus YBR231C, strain swc5, stronger effect = lower value 1.01 | locus YBR279W, strain paf1, stronger effect = lower value 1.01 | locus YCL011C, strain gbp2, stronger effect = lower value 1.01 | locus YCL016C, strain dcc1, stronger effect = lower value 1.01 | locus YCL029C, strain bik1, stronger effect = lower value 0.971 | locus YCL061C, strain MRC1, stronger effect = lower value 1.01 | locus YCL069W, strain vba3, stronger effect = lower value 1.01 | locus YCR088W, strain abp1, stronger effect = lower value 1.01 | locus YDL005C, strain med2, stronger effect = lower value 1.01 | locus YDL035C, strain GPR1, stronger effect = lower value 1.05 | locus YDL040C, strain nat1, stronger effect = lower value 1.01 | locus YDL074C, strain BRE1, stronger effect = lower value 0.976 | locus YDL101C, strain DUN1, stronger effect = lower value 0.986 | locus YDL185W, strain tfp1, stronger effect = lower value 0.966 | locus YDL192W, strain arf1, stronger effect = lower value 1.02 | locus YDR001C, strain nth1, stronger effect = lower value 1.01 | locus YDR069C, strain doa4, stronger effect = lower value 1 | locus YDR101C, strain arx1, stronger effect = lower value 0.977 | locus YDR137W, strain rgp1, stronger effect = lower value 1.03 | locus YDR159W, strain sac3, stronger effect = lower value 1.02 | locus YDR162C, strain NBP2, stronger effect = lower value 1.02 | locus YDR195W, strain ref2 1 | locus YDR297W, strain sur2, stronger effect = lower value 1.01 | locus YDR318W, strain mcm21, stronger effect = lower value 0.992 | locus YDR334W, strain swr1, stronger effect = lower value 1.02 | locus YDR335W, strain msn5, stronger effect = lower value 1.02 | locus YDR388W, stronger effect = lower value 0.983 | locus YDR392W, strain spt3, stronger effect = lower value 0.925 | locus YDR502C, strain sam2, stronger effect = lower value 0.929 | locus YEL003W, strain gim4, stronger effect = lower value 1.02 | locus YEL037C, strain rad23, stronger effect = lower value 1.02 | locus YEL061C, strain CIN8 (second series), stronger effect = lower value 1.01 | locus YEL061C, strain CIN8, stronger effect = lower value 1 | locus YER015W, strain faa2, stronger effect = lower value 1 | locus YER016W, strain bim1, stronger effect = lower value 1.01 | locus YER110C, stronger effect = lower value 0.975 | locus YER111C, strain swi4, stronger effect = lower value 1.01 | locus YER155C, strain BEM2 (second series), stronger effect = lower value 0.975 | locus YER155C, strain BEM2, stronger effect = lower value 1 | locus YER167W, strain BCK2, stronger effect = lower value 1.01 | locus YFR010W, strain ubp6, stronger effect = lower value 1.01 | locus YGL078C, strain dbp3, stronger effect = lower value 1.02 | locus YGL086W, strain mad1, stronger effect = lower value 0.999 | locus YGL167C, strain pmr1, stronger effect = lower value 1.02 | locus YGL173C, strain kem1, stronger effect = lower value 1.02 | locus YGL227W, strain vid30, stronger effect = lower value 1.01 | locus YGL240W, strain doc1, stronger effect = lower value 0.997 | locus YGL248W, strain PDE1, stronger effect = lower value 0.987 | locus YGL253W, strain hxk2, stronger effect = lower value 1.02 | locus YGR135W, strain pre9, stronger effect = lower value 1 | locus YGR252W, strain gcn5, stronger effect = lower value 1.06 | locus YHR013C, strain ard1, stronger effect = lower value 0.995 | locus YHR027C, strain rpn1, stronger effect = lower value 1.02 | locus YHR030C, strain SLT2, stronger effect = lower value 1.01 and 0.978 | locus YHR079C, strain IRE1 (second series), stronger effect = lower value 0.982 | locus YHR079C, strain IRE1, stronger effect = lower value 0.968 | locus YHR094C, strain hxt1, stronger effect = lower value 0.993 | locus YHR129C, strain ARP1, stronger effect = lower value 1 | locus YHR142W, strain chs7, stronger effect = lower value 1.01 | locus YHR200W, strain rpn10, stronger effect = lower value 0.992 | locus YIL066C, strain RNR3, stronger effect = lower value 1.01 | locus YIL073C, strain SPO22, stronger effect = lower value 0.923 | locus YIL125W, strain kgd1, stronger effect = lower value 1.02 | locus YIR030C, strain dcg1, stronger effect = lower value 0.994 | locus YJL092W, strain hpr5, stronger effect = lower value 1.01 | locus YJL095W, strain BCK1 (second series), stronger effect = lower value 1.01 | locus YJL095W, strain BCK1, stronger effect = lower value 0.958 and 0.964 | locus YJL115W, strain asf1, stronger effect = lower value 1.01 | locus YJL129C, strain trk1, stronger effect = lower value 1 | locus YJL134W, strain LCB3, stronger effect = lower value 0.996 | locus YJL154C, strain vps35, stronger effect = lower value 1 | locus YJL164C, strain tpk1, stronger effect = lower value 1 | locus YJL166W, strain qcr8, stronger effect = lower value 0.987 | locus YJL168C, strain set2, stronger effect = lower value 0.991 | locus YJL187C, strain SWE1 (second series), stronger effect = lower value 0.979 | locus YJL187C, strain SWE1, stronger effect = lower value 1.01 | locus YJR043C, strain POL32, stronger effect = lower value 1.07 | locus YJR066W, strain TOR1, stronger effect = lower value 0.92 | locus YJR075W, strain HOC1, stronger effect = lower value 0.982
